D2 antagonist = antagonists of human D2 dopamine receptor; inhibition, % at 10 µM; P14416; HEK293 TREx D2 cells, calcium flux, dopamine EC80; 340,000 tested, 2% active; in the data active means inhibition above about 30%; inactive means below that, where a call was filed
Target sequence (P14416 whole entry, looked up): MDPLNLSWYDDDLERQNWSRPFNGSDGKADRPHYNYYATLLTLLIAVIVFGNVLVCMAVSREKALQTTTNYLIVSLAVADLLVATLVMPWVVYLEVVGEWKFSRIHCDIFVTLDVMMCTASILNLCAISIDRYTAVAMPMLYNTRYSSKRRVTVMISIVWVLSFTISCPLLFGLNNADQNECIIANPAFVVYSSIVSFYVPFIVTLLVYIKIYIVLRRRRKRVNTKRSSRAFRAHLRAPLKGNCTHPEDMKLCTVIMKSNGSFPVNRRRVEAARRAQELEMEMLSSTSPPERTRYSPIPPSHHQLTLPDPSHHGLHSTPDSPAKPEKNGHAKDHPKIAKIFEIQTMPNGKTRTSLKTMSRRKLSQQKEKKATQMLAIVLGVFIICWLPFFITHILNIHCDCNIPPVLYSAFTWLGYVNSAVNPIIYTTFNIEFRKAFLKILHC
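Tetracycline-induced HEK293 T-REx cells expressing D2 force-coupled to calcium signalling were dye-loaded, exposed to compound for 180 s, then challenged with an EC80 of dopamine; calcium flux was followed kinetically for a further 180 s.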
D2 ag-1 = D2 dopamine receptor (human) agonism | 340,000 tested, 0.53% active | HEK293 T-REx D2 cells, calcium flux agonist mode | activation, % at 2 µM;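 active means activation over 3 SD above normal in the single-dose calcium agonist read, cut at about 30% in these data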
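Tetracycline-induced HEK293 Trex cells with D2 receptor force-coupled to calcium signaling, plated overnight at 30 C and loaded with no-wash calcium dye. Calcium flux read kinetically for 180 s after compound addition; responses flag agonists.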
D2 PAM-1 = positively modulates the human D2 dopamine receptor allosterically | 340,000 tested, 0.34% active | HEK293 T-REx D2, calcium flux, EC20 dopamine potentiation | potentiation, % at 10 µM | AID 485347 | P14416;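 active means potentiation over 3 SD above the plate norm, cut at about 30% in these data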
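Tetracycline-induced HEK293 T-REx cells force-coupled to calcium signalling expressed D2; compounds were pin-added after a 10 s baseline, read kinetically 180 s, then an EC20 dopamine challenge followed with a further 180 s calcium read.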
D2 ag-2 = human D2 receptor agonism in beta-arrestin assay | activation, % (concentration not given with the values) | DiscoveRx PathHunter D2 beta-arrestin, luminescence, 90 min; 100% = 57 uM dopamine signal | P14416 | AID 624465 | 360,000 tested, 0.084% active; in the data active means activation above about 40%; inconclusive means between about 15% and that limit
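DiscoveRx PathHunter D2 beta-arrestin cells (2,100/well) attached overnight, then compound-stimulated 90 min at 37 C in HBSS/10 mM HEPES/0.1% Tween-20 buffer; beta-galactosidase complementation read by luminescence after 1 h at ambient temperature. Dopamine 57 uM final (EC100) as control.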
D2 PAM-2 = potentiates the human D2 dopamine receptor allosterically; P14416; DiscoveRx D2 beta-arrestin cells, luminescence, 90 min; 100% = 57 uM dopamine signal; potentiation, % (no concentration beside the values); 360,000 tested, 0.23% active; in the data active means potentiation above about 50%; inconclusive means mostly about 30% to 49%
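PathHunter beta-arrestin assay in DiscoveRx D2 cells. Compounds were added with an EC20 of dopamine (50 nM final) for 90 min at 37 deg C. Luminescence was read 1 h after detection reagent, with 57 uM dopamine as the EC100 control.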
Large screens that a line does not name were inactive. Most compounds without a hit are left out; they make up all but 2.4% or so of the library.

COc1ccc2sc(N(Cc3cccnc3)C(=O)c3cccs3)nc2c1	none (no result: D2 antagonist, D2 ag-2, D2 PAM-2)
Cc1ccccc1CN1C[C@@H]2C[C@@H](c3cnc(N4CCOCC4)s3)N3CCC[C@@]23C1=O	D2 antagonist 36.7
Cc1cccc(NC(=O)c2nc[nH]c2C(=O)N2CCc3ccccc3C2)c1	D2 antagonist 86
CCOc1ccc(NC(=O)c2cc(OC)nc3ccccc23)cc1	D2 antagonist 57
CCOc1ccccc1NC(=O)CSc1ccc([N+](=O)[O-])cc1	D2 antagonist 41
CCc1ccc(-c2nc(SCC(=O)NCC3CCCO3)c(-c3ccc(C)cc3)[nH]2)cc1 (stereo unspecified)	none (no result: D2 antagonist, D2 ag-2, D2 PAM-2)
CN1CCC(N(C)C(=O)COc2ccccc2Cl)CC1	D2 antagonist 31
COc1ccccc1N1CCN(CCCNc2cc(=O)n(C)c(=O)n2C)CC1	D2 antagonist 64.1, D2 ag-1 57.9
Cc1ccccc1C(=O)Nc1cccc(C(=O)Nc2ccccc2C(=O)O)c1	D2 PAM-1 33
Cc1cc(C(=O)Nc2ccc([N+](=O)[O-])cn2)cs1	D2 antagonist 30
CSc1cccc(NC(=S)NCCCN2CCN(c3ccc(F)cc3)CC2)c1	D2 antagonist 43
O=C(NCc1ccccc1)Nc1cccn(Cc2ccccc2Cl)c1=O	D2 antagonist 33
CC(C)(C)CC(=O)Nc1nnc(SCC(=O)NC2CCCCC2)s1	none
CC(C)OCCCNC(=O)c1cn(C)c2ccc(S(=O)(=O)N3CCCC3)cc2c1=O	none
O=C(c1ccc([N+](=O)[O-])cc1)N1CCN(c2cccc3[nH]ccc23)CC1	none
Cc1ccc(N2CCC3CC2c2cc(-c4ccc(C(F)(F)F)cc4)ccc23)cc1 (stereo unspecified)	none (no result: D2 antagonist, D2 ag-1, D2 PAM-1)
C(/C=C/c1ccccc1)=N/N1CCN(c2ccccc2)CC1	none
CCOC(=O)c1ccc(N2CCN(c3cc(C)ccc3C)CC2)c(NC(=O)Nc2ccc(Cl)cc2)c1	none (no result: D2 antagonist, D2 ag-2, D2 PAM-2)
CC1=C(C(=O)Nc2cc(C(=O)NCCC(C)C)ccc2C)SCCO1	none
CCc1ccc(CNC(=O)c2ccc(OC)c(OC3CCN(C(C)C)CC3)c2)nc1	D2 antagonist 42
O=C(O)CCC(=O)N1CCc2cc(S(=O)(=O)N3CCC(Cc4ccccc4)CC3)ccc21	D2 antagonist 34
CN1CCN(C2=Cc3ccccc3Sc3cc(F)c(F)cc32)CC1	none
Cc1nn(-c2ccccc2)c(Cl)c1/C=N/NC(=O)CNC(=O)c1ccccc1Cl	D2 antagonist 46
O=C(c1ccc2c(c1)N(Cc1ccc(Cl)cc1)C(=O)c1ccccc1S2=O)N1CCC(Cc2ccccc2)CC1 (stereo unspecified)	none (no result: D2 antagonist, D2 ag-1, D2 ag-2, D2 PAM-2)
COc1ccc(C(=O)Oc2cc(N)n(S(=O)(=O)c3ccc(C)cc3)n2)cc1	D2 antagonist 38.4
Cc1ccc(/C=C/c2nc3sc(C(=O)O)c(C)c3c(=O)[nH]2)cc1[N+](=O)[O-]	D2 antagonist 33, D2 ag-2 inconclusive
CCc1c(C(C)S(=O)(=O)c2ccccc2)[nH]c(=O)n1CC (stereo unspecified)	D2 antagonist 35
CN1CCN(/C=N/C2=C(C#N)C(c3ccccc3)C3=C(CC(C)(C)CC3=O)O2)CC1 (stereo unspecified)	D2 PAM-1 36
O=C(NC(=S)NCc1ccco1)c1ccccc1[N+](=O)[O-]	none (no result: D2 antagonist, D2 ag-1, D2 PAM-1)
COCCCNC(=O)C1CCN(c2cc(C)nc3c(-c4ccc(Cl)cc4)c(C)nn23)CC1	none (no result: D2 antagonist, D2 ag-2, D2 PAM-2)
Cc1ccc(C)c(Nc2nc(-c3ccncc3)nc3ccccc23)c1	D2 antagonist 35.8 (no result: D2 ag-1)
Cn1c(C(=O)Nc2ccc3c(c2)OCO3)cc2c(=O)n(C)c3ccccc3c21	D2 PAM-1 31
CCCCCNC(=O)C1CC=CCC1C(=O)O (stereo unspecified)	D2 antagonist 36.1
N/C(=N\OS(=O)(=O)c1ccc(Br)cc1)c1ccncc1	D2 ag-2 inconclusive, D2 PAM-2 95.3
O=C(CN1CCN(c2ccccn2)CC1)NCCc1ccccc1	none
CCOC(=O)[C@@H]1[C@H]2COc3ccc(Br)cc3[C@H]2N2C(=O)N(c3ccc(Br)cc3)C(=O)[C@]12C	none
O=C(c1cccc(C(F)(F)F)c1)C1CCCN(Cc2cccn2-c2ncccn2)C1 (stereo unspecified)	D2 antagonist 32.0
Cn1ccnc1SCC(=O)Nc1ccc2c(c1)OC(F)(F)O2	none (no result: D2 ag-2, D2 PAM-2)
CC(=NCCc1ccccc1)C1=C(O)CSC1=O	D2 ag-1 35, D2 PAM-2 inconclusive
COc1ccccc1N1CCN(Cc2nc(N)nc(Nc3ccc(C)c(Cl)c3)n2)CC1	D2 antagonist 54.8 (no result: D2 PAM-1)
CCCc1nnc(SCC(=O)N2CCCCC2C)n1CC1CCCO1 (stereo unspecified)	D2 PAM-1 37 (no result: D2 antagonist, D2 ag-1)
CCOC(=O)N1CCC(=NNC(=O)Cn2ccc(C(F)(F)F)n2)CC1	D2 PAM-1 32.9
CC(C)COc1ccc(C(=O)N2CCC(c3nc4ccccc4s3)CC2)cc1	none (no result: D2 antagonist, D2 ag-2, D2 PAM-2)
CCOC(=O)CSc1nc2ccc(NC(=O)c3ccccc3F)cc2s1	none (no result: D2 antagonist, D2 ag-2, D2 PAM-2)
COC(=O)CN1C(=O)COc2ccc(S(=O)(=O)N3CCOCC3)cc21	D2 antagonist 46.3
CCCC1OC(c2cc3c(cc2Cl)OCO3)OCC1CC (stereo unspecified)	none (no result: D2 antagonist, D2 ag-1, D2 PAM-1)
COc1cc2[nH]c(=S)nc(NCc3ccc(C)cc3)c2cc1OC	D2 antagonist 41
CCN1CCSc2ccc(C(=O)NCc3ccc(F)cc3)cc21	none (no result: D2 antagonist, D2 ag-2, D2 PAM-2)
C=CCCCCCCCCC(=O)Nc1ncccn1	none
O=C(CSc1nc2c(cnn2-c2cccc(Cl)c2)c(=O)[nH]1)NCC1CCCO1 (stereo unspecified)	D2 antagonist 39
CCCCN1C(N)=NC[C@H]1Cc1ccc(O)cc1	D2 antagonist 48
COc1ccc(C(C(=O)NC(C)(C)C)N(CCc2ccc(OC)c(OC)c2)C(=O)CCC(=O)Nc2cc(C)on2)cc1 (stereo unspecified)	D2 antagonist 34.5 (no result: D2 PAM-1)
COC(=O)c1ccc(O)cc1	none
CN(CC(=O)OCC(N)=O)S(=O)(=O)c1ccc(Cl)cc1	none
O=C(NCc1ccc(Cl)c(Cl)c1)c1cc(C2CCCCN2C(=O)c2ccccc2)on1 (stereo unspecified)	none (no result: D2 antagonist, D2 ag-1, D2 PAM-1)
O=C(Oc1ccc(-c2nnco2)cc1)N1CCCCC1	D2 PAM-1 34
O=C(NNC(=S)NCc1ccco1)c1ccc(Cl)s1	D2 antagonist 33
COc1cc(CN2CCCCCC2)cc(OC)c1O	none
COc1cc(OC)cc(C(=O)Nc2ccc([N+](=O)[O-])cn2)c1	D2 antagonist 50
COc1ccc(OC)c(CCNC(=O)c2cnn(-c3ccccc3Cl)c2C2CCN(C(=O)OC(C)(C)C)CC2)c1	none (no result: D2 antagonist, D2 ag-1, D2 ag-2, D2 PAM-2)
CS(=O)(=O)N(CC(=O)Nc1cccc([N+](=O)[O-])c1)c1ccccc1	none
CCOC(=O)c1c(NC(=O)CS(=O)(=O)c2ccc(C)cc2)sc2c1CCCCC2	none (no result: D2 antagonist, D2 ag-2, D2 PAM-2)

Bioassay records as filed in PubChem.
